In all, about 310,000 compounds went through this assay and about 14,000 (4.5%) showed an effect of 50% or more. The effect is printed as a negative number. The full list was thinned out, with strong results kept by preference.
Target: human ether-à-go-go-related gene (hERG) potassium channel (human, UniProt Q12809)
Experiment: primary screen, population patch clamp on CHO cells stably expressing hERG; higher = less effect of the substance
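Also: peak tail current of the secondary pulse compared with the same well before compound.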

human ether-à-go-go-related gene (hERG) potassium channel, sequence (Q12809 whole entry, looked up): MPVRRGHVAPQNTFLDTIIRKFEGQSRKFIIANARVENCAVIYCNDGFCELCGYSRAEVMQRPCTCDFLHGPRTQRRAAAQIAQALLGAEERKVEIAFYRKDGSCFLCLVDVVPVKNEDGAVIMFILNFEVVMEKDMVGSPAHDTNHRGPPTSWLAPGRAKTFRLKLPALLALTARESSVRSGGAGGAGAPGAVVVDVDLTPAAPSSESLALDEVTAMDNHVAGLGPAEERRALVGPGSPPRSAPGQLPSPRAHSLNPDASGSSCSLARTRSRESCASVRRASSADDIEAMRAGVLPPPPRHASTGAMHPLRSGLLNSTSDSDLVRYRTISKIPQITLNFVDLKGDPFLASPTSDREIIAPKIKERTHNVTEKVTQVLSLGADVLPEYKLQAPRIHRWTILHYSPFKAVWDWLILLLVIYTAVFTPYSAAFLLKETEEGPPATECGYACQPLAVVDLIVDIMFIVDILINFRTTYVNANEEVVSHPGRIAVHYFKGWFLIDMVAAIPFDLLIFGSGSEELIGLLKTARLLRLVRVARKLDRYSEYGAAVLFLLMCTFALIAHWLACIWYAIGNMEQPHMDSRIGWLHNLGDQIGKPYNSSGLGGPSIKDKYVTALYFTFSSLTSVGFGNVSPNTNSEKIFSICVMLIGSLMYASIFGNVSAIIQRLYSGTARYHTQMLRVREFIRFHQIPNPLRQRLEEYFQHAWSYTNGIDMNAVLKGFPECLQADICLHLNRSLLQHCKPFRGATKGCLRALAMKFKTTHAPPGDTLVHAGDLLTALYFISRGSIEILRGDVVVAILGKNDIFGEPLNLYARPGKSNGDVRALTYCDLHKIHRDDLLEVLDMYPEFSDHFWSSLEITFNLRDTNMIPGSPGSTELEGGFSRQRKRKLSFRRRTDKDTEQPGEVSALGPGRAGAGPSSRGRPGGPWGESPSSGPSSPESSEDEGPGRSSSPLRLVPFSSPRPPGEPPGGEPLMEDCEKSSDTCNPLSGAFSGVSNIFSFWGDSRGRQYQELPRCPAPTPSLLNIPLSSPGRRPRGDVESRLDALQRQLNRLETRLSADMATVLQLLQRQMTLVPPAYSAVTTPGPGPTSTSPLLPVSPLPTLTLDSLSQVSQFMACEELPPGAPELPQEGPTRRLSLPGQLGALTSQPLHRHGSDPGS

**Q.** For Cc1ccc2c(CN3CCN(C(=O)c4ccco4)CC3)cc(=O)oc2c1C, which “hERG current change (%, negative = inhibition) at 10uM” value is on record?
**A.** Its value is -48.6%.

**Q.** For Cc1ccc(-c2ccc(=O)n(Cc3c(F)cccc3Cl)n2)cc1, which “hERG current change (%, negative = inhibition) at 10uM” value is on record?
**A.** Its value is 9.18%.

**Q.** Which “hERG current change (%, negative = inhibition) at 10uM” value does the source give for COc1ccc(/C=C(\NC(=O)c2ccccc2)C(=O)N2CCN(C)CC2)cc1 here?
**A.** The value was -76.3%.

**Q.** Which “hERG current change (%, negative = inhibition) at 10uM” value does the source give for NC(=O)CSc1nnc(-c2ccco2)n1-c1ccccc1 here?
**A.** Its value is 16.1%.

**Q.** For Cc1nnc(SCC(=O)NCC2CCCO2)n1-c1ccccc1 (centres unmarked), which “hERG current change (%, negative = inhibition) at 10uM” value is on record?
**A.** The value was -4.28%.

**Q.** Which “hERG current change (%, negative = inhibition) at 10uM” value does the source give for O=C(NCCc1ccc(Cl)cc1)c1cc(-c2ccncc2)nc2ccccc12 here?
**A.** The value was 4.23%.

**Q.** With CCCCN(CCO)CCCC as the compound, how does the “hERG current change (%, negative = inhibition) at 10uM” value read?
**A.** Its value is 14%.

**Q.** With CCn1c(COc2ccccc2OC)nc2ccccc21 as the compound, how does the “hERG current change (%, negative = inhibition) at 10uM” value read?
**A.** Its value is 2.28%.

**Q.** How did the “hERG current change (%, negative = inhibition) at 10uM” value turn out when O=C(CCSc1nc(-c2ccco2)cc(C(F)(F)F)n1)NCC1CCCO1 (centres unmarked) was run?
**A.** The value was -8.69%.

**Q.** Which “hERG current change (%, negative = inhibition) at 10uM” value does the source give for Cc1ccc2ncnc(NCCCCCC(=O)O)c2c1.Cl here?
**A.** Its value is 17.4%.

**Q.** O=C(NC(=O)N1CCN(c2ccc([N+](=O)[O-])cn2)CC1)c1ccccc1F was tested. Which “hERG current change (%, negative = inhibition) at 10uM” value did it give?
**A.** Its value is -24.5%.

**Q.** Which “hERG current change (%, negative = inhibition) at 10uM” value does the source give for COc1ccc(OC)c(CN2CCC(C(=O)N3CCN(c4ccccc4F)CC3)CC2)c1.O=C(O)C(=O)O here?
**A.** Its value is -65.3%.

**Q.** With COc1ccc(CCn2c(=N)c(C(=O)NCC3CCCO3)cc3c(=O)n4ccccc4nc32)cc1OC (centres unmarked) as the compound, how does the “hERG current change (%, negative = inhibition) at 10uM” value read?
**A.** Its value is -75.9%.

**Q.** With Brc1ccccc1-c1nnc(COc2ncnc3ccccc23)o1 as the compound, how does the “hERG current change (%, negative = inhibition) at 10uM” value read?
**A.** Its value is -8.52%.

**Q.** For CC(C)=CCCC(C)CN1CCC(N2CCC(C(=O)N3CCCC3)CC2)CC1 (centres unmarked), which “hERG current change (%, negative = inhibition) at 10uM” value is on record?
**A.** Its value is -74.8%.

**Q.** Which “hERG current change (%, negative = inhibition) at 10uM” value does the source give for C=C1C[C@H]2[C@@H]3C=C(C)C4=CC(=O)CC[C@]4(C)[C@H]3CC[C@]2(C)[C@@]1(OC(C)=O)C(C)=O here?
**A.** Its value is -21.2%.

**Q.** CC1CCC(C(C)C)C(OC(=O)C[n+]2cccc(C(N)=O)c2)C1.[Cl-] (centres unmarked) was tested. Which “hERG current change (%, negative = inhibition) at 10uM” value did it give?
**A.** Its value is 7.66%.

**Q.** Which “hERG current change (%, negative = inhibition) at 10uM” value does the source give for CCOC(=O)N1CCC(NC(=O)c2cccc3c2C(=O)N(c2ccc(OC)cc2)C3)CC1 here?
**A.** Its value is -58.3%.

**Q.** Which “hERG current change (%, negative = inhibition) at 10uM” value does the source give for O=S(=O)(c1ccc(Br)c2ccccc12)N1CCOCC1 here?
**A.** Its value is -11.8%.

**Q.** C[C@H](NS(=O)(=O)c1ccc2c(c1)OCCCO2)C(=O)N1CCN(Cc2ccc(C#N)cc2)CC1 was tested. Which “hERG current change (%, negative = inhibition) at 10uM” value did it give?
**A.** Its value is -61.1%.

**Q.** With COc1ccc(NC(=O)CN(c2ccc([N+](=O)[O-])cc2)S(=O)(=O)c2ccccc2)cc1 as the compound, how does the “hERG current change (%, negative = inhibition) at 10uM” value read?
**A.** Its value is -10.3%.

**Q.** How did the “hERG current change (%, negative = inhibition) at 10uM” value turn out when CC(C)=CCN1CCN(Cc2cccn2-c2ncccn2)CC1CCO (centres unmarked) was run?
**A.** The value was -39.6%.

**Q.** How did the “hERG current change (%, negative = inhibition) at 10uM” value turn out when CC(C)N1CCN(Cc2ccc3c(c2)OCCO3)CC1CCO (centres unmarked) was run?
**A.** Its value is 3.63%.

**Q.** How did the “hERG current change (%, negative = inhibition) at 10uM” value turn out when O=C1CC2CS(=O)(=O)CC2N1c1ccc(Cl)cc1Cl (centres unmarked) was run?
**A.** Its value is 5.75%.

**Q.** Which “hERG current change (%, negative = inhibition) at 10uM” value does the source give for COc1ccc(CNS(=O)(=O)c2cc(Br)cc3c2N(C(C)=O)C(C)C3)cc1 (centres unmarked) here?
**A.** The value was -40.9%.

**Q.** Which “hERG current change (%, negative = inhibition) at 10uM” value does the source give for O=C(Cn1nc(Cc2cccnc2)c2ccccc2c1=O)NCC1COc2ccccc2O1 (centres unmarked) here?
**A.** Its value is -57.4%.

**Q.** For CN1C(=O)NC(c2ccc(O)cc2)C2=C1CN(c1cccc3ccccc13)C2=O (centres unmarked), which “hERG current change (%, negative = inhibition) at 10uM” value is on record?
**A.** Its value is -11.8%.

**Q.** For CCc1cc2c(=O)n(Cc3ccco3)c(SCC(=O)N3CCCc4ccccc43)nc2s1, which “hERG current change (%, negative = inhibition) at 10uM” value is on record?
**A.** The value was -23.4%.

**Q.** With CCC(=O)c1c[nH]c(C(=O)NCc2ccccc2OC)c1 as the compound, how does the “hERG current change (%, negative = inhibition) at 10uM” value read?
**A.** The value was -6.15%.

**Q.** COc1cccc(N2CCN(C(=O)C3CCCN(c4ncnc5c4nc4n5CCCCC4)C3)CC2)c1 (centres unmarked) was tested. Which “hERG current change (%, negative = inhibition) at 10uM” value did it give?
**A.** The value was -81.7%.

**Q.** For C=C1C[C@@]23CCC4[C@@](C)(CCC[C@@]4(C)C(=O)OC)C2CC[C@]1(OC(C)=O)C3 (some centres unmarked), which “hERG current change (%, negative = inhibition) at 10uM” value is on record?
**A.** Its value is 10.8%.

**Q.** With CCCn1c(CC)nc([N+](=O)[O-])c1S(=O)(=O)c1ccccc1 as the compound, how does the “hERG current change (%, negative = inhibition) at 10uM” value read?
**A.** The value was -23.8%.

**Q.** Cc1ccccc1OCC(O)CN1CCN(C)CC1.Cl (centres unmarked) was tested. Which “hERG current change (%, negative = inhibition) at 10uM” value did it give?
**A.** The value was -0.704%.

**Q.** Which “hERG current change (%, negative = inhibition) at 10uM” value does the source give for COc1ccc(Cl)cc1NC(=O)CSc1nnc(CNC(=O)c2cccs2)o1 here?
**A.** Its value is -39.8%.

**Q.** How did the “hERG current change (%, negative = inhibition) at 10uM” value turn out when Cc1ccc(-n2c(=O)[nH]c3ncccc3c2=O)cc1 was run?
**A.** Its value is 30.2%.

**Q.** c1ccc(-c2nc(N3CCN(c4ccccc4)CC3)nc(-n3ccnc3)n2)cc1 was tested. Which “hERG current change (%, negative = inhibition) at 10uM” value did it give?
**A.** The value was -2.66%.

**Q.** For Cc1nc2sccn2c(=O)c1S(=O)(=O)NCCc1ccccc1, which “hERG current change (%, negative = inhibition) at 10uM” value is on record?
**A.** Its value is -21.5%.

**Q.** Which “hERG current change (%, negative = inhibition) at 10uM” value does the source give for FC(F)(F)c1nc(-c2ccncc2)ncc1-c1nnnn1-c1ccccc1 here?
**A.** The value was -0.18%.

**Q.** With COC(=O)C1=C(C(=O)OC)[C@@H]2N(C)c3ccc(OC)cc3[C@@]23C[C@@H](C(=O)OC)N(C(=O)NCCBr)C3=N1 as the compound, how does the “hERG current change (%, negative = inhibition) at 10uM” value read?
**A.** The value was -32.9%.

**Q.** COc1cccc(N/C(=N/C(=S)Nc2ccc(C)cc2C)Nc2nc(C)cc(C)n2)c1 was tested. Which “hERG current change (%, negative = inhibition) at 10uM” value did it give?
**A.** The value was 0.704%.

**Q.** How did the “hERG current change (%, negative = inhibition) at 10uM” value turn out when O=C(NNC(=O)c1cc(-c2ccco2)nc2ccccc12)c1ccccc1 was run?
**A.** Its value is -3.05%.

**Q.** For Cl.O.O=C1Cc2ccccc2Sc2c(OCCN3CCCCC3)cccc21, which “hERG current change (%, negative = inhibition) at 10uM” value is on record?
**A.** Its value is -63.4%.

**Q.** With O=C(NC(=S)Nc1ccc(CN2CCOCC2)cc1)c1cc2ccccc2o1 as the compound, how does the “hERG current change (%, negative = inhibition) at 10uM” value read?
**A.** Its value is 11.7%.

**Q.** Which “hERG current change (%, negative = inhibition) at 10uM” value does the source give for CCOC(=O)c1c(NC(=O)C2C3CCC(O3)C2C(=O)O)sc2c1CCC(CC)C2 (centres unmarked) here?
**A.** Its value is -21.1%.

**Q.** With CCC(CC)C(=O)c1c[nH]c(C(=O)NCc2cccnc2)c1 as the compound, how does the “hERG current change (%, negative = inhibition) at 10uM” value read?
**A.** Its value is 18.6%.

**Q.** For O=C(CO/N=C/c1ccccc1OC(F)F)NCc1ccco1, which “hERG current change (%, negative = inhibition) at 10uM” value is on record?
**A.** Its value is -5.06%.

**Q.** For Cc1cc(C)n2ncc(-c3cccc(Br)c3)c2n1, which “hERG current change (%, negative = inhibition) at 10uM” value is on record?
**A.** Its value is 5.79%.

**Q.** CC(C)(C)c1ccc(OCCCCCCN2CCNCC2)cc1 was tested. Which “hERG current change (%, negative = inhibition) at 10uM” value did it give?
**A.** Its value is -0.393%.

**Q.** Cn1c(-c2ccccc2)cnc1SCC(=O)N1CCCc2ccccc21 was tested. Which “hERG current change (%, negative = inhibition) at 10uM” value did it give?
**A.** Its value is -27.9%.

**Q.** With COc1ccc(OCC(=O)N2CCN(C(=O)c3ccco3)CC2)cc1 as the compound, how does the “hERG current change (%, negative = inhibition) at 10uM” value read?
**A.** Its value is -32.3%.

**Q.** Which “hERG current change (%, negative = inhibition) at 10uM” value does the source give for Cc1ccc(S(C)(=O)=NS(=O)(=O)c2cccc3nsnc23)cc1 (centres unmarked) here?
**A.** The value was 7.47%.

**Q.** How did the “hERG current change (%, negative = inhibition) at 10uM” value turn out when CC1(c2ccccc2)NC(=O)N(CC(=O)N2CCOCC2)C1=O (centres unmarked) was run?
**A.** The value was 3.77%.

**Q.** For CCN(CC)CCN(Cc1cc2cccc(C)c2[nH]c1=O)C(=S)Nc1ccccc1, which “hERG current change (%, negative = inhibition) at 10uM” value is on record?
**A.** Its value is -66.2%.

**Q.** How did the “hERG current change (%, negative = inhibition) at 10uM” value turn out when Cc1cc(=O)n2nc(N3CCCC(C(=O)N4CCN(c5ccccc5)CC4)C3)sc2n1 (centres unmarked) was run?
**A.** The value was -53.5%.

**Q.** CCn1cc(CN(C)S(=O)(=O)c2ccc3ccccc3c2)c(C)n1 was tested. Which “hERG current change (%, negative = inhibition) at 10uM” value did it give?
**A.** The value was -1.17%.

**Q.** O=C(CCC(F)(F)F)N1CCCC(N2CCN(c3cccc(Cl)c3)CC2)C1 (centres unmarked) was tested. Which “hERG current change (%, negative = inhibition) at 10uM” value did it give?
**A.** Its value is -46.8%.

**Q.** O=C(N/N=C/c1ccc[nH]1)c1ccccc1OCc1ccccc1Cl was tested. Which “hERG current change (%, negative = inhibition) at 10uM” value did it give?
**A.** The value was -25.5%.

**Q.** Which “hERG current change (%, negative = inhibition) at 10uM” value does the source give for CC(C)=CCCC(C)CN1CCC(N2CCC(C(=O)N3CCOCC3)CC2)CC1 (centres unmarked) here?
**A.** Its value is -60.4%.

**Q.** Which “hERG current change (%, negative = inhibition) at 10uM” value does the source give for Cl.Nc1ncnc2nc[nH]c12 here?
**A.** Its value is 4.95%.

Source: publication PMC4336329 (PLoS ONE, 2015)
